In PubChem BioAssay (Tox21):
Several values for one entry are separate records, joined by “and”; a condition that tells them apart may be missing. Equal values may be shown once. Inconclusive results are not listed. Where a call stands in place of a potency, no number is given. Where a structure was tested more than once in an assay, its records may differ in their call. Activity calls are given as the source filed them. The call rests on the fitted dose curve; in most records, active means well fitted curve in the direction sought with a large enough effect in the repeat runs; inconclusive means weak or mixed curves; inactive means no such curve, though single readings can be large; an effect the other way counts as inactive or inconclusive.

Columns and labels:
[1] = biological target: Cytochrome P450 2C19 (Homo sapiens) (UniProt P33261); experiment: Cytochrome P450 Family 2 Subfamily C Member 19 (CYP2C19) small molecule antagonists: luciferase reporter qHTS assay (AID 1671197); further: nearly all actives have a fitted effect of over 65% in size
Sequence of Cytochrome P450 2C19 (Homo sapiens) (P33261 whole entry, looked up): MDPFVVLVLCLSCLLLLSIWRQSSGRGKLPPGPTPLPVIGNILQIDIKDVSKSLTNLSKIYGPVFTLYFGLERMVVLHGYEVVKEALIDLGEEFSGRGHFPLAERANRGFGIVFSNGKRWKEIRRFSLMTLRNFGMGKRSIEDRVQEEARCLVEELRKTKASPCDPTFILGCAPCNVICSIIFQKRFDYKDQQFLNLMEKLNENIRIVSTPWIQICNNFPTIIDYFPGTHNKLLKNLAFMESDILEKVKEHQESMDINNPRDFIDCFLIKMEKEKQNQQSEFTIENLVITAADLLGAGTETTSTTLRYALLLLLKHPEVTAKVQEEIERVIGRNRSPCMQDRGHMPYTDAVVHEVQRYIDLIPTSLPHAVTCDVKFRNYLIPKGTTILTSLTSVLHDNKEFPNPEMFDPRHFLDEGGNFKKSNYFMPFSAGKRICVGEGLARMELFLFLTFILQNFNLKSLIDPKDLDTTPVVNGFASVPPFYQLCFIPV
Summary of the method: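 Inhibition of CYP2C19 was scored from loss of luminescence in a P450-Glo proluciferin substrate assay, NADPH-started and run 1 h at 37C, with ketoconazole as positive control.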

[2] = biological target: Cytochrome P450 2C9 (Homo sapiens) (UniProt P11712); experiment: Cytochrome P450 Family 2 Subfamily C Member 9 (CYP2C9) small molecule antagonists: luciferase reporter qHTS assay (AID 1671198); further: nearly all actives have a fitted effect of over 50% in size
Sequence of Cytochrome P450 2C9 (Homo sapiens) (P11712 whole entry, looked up): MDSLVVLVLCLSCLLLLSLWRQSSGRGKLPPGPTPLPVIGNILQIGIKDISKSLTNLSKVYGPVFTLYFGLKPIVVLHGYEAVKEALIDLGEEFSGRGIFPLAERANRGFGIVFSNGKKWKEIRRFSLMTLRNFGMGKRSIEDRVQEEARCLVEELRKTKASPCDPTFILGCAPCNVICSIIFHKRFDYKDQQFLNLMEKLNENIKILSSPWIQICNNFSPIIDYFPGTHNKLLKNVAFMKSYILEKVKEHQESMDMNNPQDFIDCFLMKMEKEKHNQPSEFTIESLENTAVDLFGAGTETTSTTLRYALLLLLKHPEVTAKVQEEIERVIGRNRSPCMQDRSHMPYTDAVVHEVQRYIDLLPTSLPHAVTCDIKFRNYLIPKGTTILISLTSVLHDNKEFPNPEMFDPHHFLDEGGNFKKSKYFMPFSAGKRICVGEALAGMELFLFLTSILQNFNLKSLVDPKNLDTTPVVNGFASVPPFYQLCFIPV
Summary of the method: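 P450-Glo proluciferin substrate with CYP2C9 enzyme; 10 min RT preincubation, then NADPH regeneration 1 h at 37C; luciferin detection reagent 20 min RT, luminescence in relative luminescence units.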

[3] = biological target: Cytochrome P450 1A2 (Homo sapiens) (UniProt P05177); experiment: Cytochrome P450 Family 1 Subfamily A Member 2 (CYP1A2) small molecule antagonists: luciferase reporter qHTS assay (AID 1671199); further: nearly all actives have a fitted effect of over 50% in size
Sequence of Cytochrome P450 1A2 (Homo sapiens) (P05177 whole entry, looked up): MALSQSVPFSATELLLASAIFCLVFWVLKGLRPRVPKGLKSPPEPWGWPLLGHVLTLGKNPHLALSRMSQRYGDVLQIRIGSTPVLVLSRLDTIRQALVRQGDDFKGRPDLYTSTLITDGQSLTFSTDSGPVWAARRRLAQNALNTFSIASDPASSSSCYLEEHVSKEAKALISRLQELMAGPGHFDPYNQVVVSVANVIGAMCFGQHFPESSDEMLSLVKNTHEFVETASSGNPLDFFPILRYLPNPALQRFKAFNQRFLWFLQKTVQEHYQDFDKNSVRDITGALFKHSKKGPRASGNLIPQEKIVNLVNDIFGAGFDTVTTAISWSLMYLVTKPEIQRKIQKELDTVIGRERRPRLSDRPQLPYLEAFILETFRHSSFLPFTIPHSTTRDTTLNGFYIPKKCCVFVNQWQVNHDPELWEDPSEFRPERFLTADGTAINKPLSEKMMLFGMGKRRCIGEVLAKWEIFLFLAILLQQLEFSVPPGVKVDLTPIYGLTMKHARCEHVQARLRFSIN
Summary of the method: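 Steps: enzyme-substrate mix dispensed; test compounds and furafylline control pinned in; 10 min room temperature; NADPH regeneration solution added, 1 h; reaction stopped with luciferin detection reagent; luminescence read after 20 min.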

[4] = biological target: Voltage-gated inwardly rectifying potassium channel KCNH2 (Homo sapiens) (UniProt Q12809); experiment: Human Ether-a-go-go-Related Gene (hERG) channel small molecule antagonists: fluorescence cell-based qHTS assay (AID 1671200); further: nearly all actives have a fitted effect of over 50% in size
Sequence of Voltage-gated inwardly rectifying potassium channel KCNH2 (Homo sapiens) (Q12809 whole entry, looked up): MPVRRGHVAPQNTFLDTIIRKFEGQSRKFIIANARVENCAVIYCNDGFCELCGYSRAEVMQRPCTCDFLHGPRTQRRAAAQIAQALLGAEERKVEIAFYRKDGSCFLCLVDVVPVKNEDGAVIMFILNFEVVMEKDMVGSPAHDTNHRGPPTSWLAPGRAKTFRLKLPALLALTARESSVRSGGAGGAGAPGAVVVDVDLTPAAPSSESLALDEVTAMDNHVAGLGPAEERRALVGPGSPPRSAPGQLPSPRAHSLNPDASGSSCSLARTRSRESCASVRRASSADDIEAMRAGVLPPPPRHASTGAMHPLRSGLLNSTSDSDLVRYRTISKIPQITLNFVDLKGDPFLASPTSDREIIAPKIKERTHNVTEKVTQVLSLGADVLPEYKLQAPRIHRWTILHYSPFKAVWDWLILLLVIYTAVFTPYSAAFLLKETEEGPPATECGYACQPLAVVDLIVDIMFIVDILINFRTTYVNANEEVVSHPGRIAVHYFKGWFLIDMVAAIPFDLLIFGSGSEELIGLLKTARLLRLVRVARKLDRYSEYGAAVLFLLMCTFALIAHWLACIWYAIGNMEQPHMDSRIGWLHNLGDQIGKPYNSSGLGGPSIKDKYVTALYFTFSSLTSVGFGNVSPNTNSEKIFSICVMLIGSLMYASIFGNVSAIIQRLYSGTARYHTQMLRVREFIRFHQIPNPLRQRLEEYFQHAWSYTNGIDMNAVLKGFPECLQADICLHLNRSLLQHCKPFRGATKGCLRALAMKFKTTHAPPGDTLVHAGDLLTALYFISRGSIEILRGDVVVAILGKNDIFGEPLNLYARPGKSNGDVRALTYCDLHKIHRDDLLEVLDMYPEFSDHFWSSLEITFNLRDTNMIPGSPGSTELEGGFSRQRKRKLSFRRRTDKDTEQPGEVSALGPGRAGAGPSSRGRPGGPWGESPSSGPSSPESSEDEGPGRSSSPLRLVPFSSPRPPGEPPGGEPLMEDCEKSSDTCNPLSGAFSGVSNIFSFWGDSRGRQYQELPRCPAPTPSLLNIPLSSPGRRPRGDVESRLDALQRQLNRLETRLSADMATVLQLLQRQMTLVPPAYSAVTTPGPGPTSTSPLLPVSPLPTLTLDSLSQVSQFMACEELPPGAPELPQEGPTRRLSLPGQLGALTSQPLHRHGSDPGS
Summary of the method: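 Kinetic two-minute fluorescence traces, sampled at 1 s, were collected following thallium stimulus of U2OS cells (1000 per well) that had been cultured overnight at 37 C and loaded with FluxOR II.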

[5] = biological target: Cytochrome P450 3A4 (Homo sapiens) (UniProt P08684); experiment: Cytochrome P450 Family 3 Subfamily A Member 4 (CYP3A4) small molecule antagonists: luciferase reporter qHTS assay (AID 1671201); further: nearly all actives have a fitted effect of over 50% in size
Sequence of Cytochrome P450 3A4 (Homo sapiens) (P08684 whole entry, looked up): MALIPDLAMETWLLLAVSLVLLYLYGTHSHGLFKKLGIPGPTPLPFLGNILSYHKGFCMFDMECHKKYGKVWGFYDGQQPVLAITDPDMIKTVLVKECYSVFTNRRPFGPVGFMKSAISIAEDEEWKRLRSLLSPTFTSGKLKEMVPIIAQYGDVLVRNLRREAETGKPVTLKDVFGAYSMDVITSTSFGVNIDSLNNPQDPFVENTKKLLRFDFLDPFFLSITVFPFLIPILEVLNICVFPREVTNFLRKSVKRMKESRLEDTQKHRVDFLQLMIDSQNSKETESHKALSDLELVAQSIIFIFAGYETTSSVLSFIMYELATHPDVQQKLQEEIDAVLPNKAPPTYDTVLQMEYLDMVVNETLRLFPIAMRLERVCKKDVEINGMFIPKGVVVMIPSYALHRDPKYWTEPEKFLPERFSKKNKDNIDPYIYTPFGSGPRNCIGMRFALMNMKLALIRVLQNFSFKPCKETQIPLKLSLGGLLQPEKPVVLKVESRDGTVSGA
Summary of the method: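 Proluciferin-to-luciferin conversion by CYP3A4, NADPH-regenerated, 1 h RT; luminescence read as RLU. Ketoconazole as control.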
Potency means the concentration at half of the fitted maximal effect.

Structure (SMILES) | Potency [1] | Potency [2] | Potency [3] | Potency [4] | Potency [5]
Cc1cccc(C)c1[N+](=O)[O-] | inactive | inactive | inactive | inactive | inactive
O=Cc1ccc(CO)o1 | inactive | inactive | inactive | inactive | inactive
CC(O)CNCC(C)O (configuration not stated) | 20.1 µM (active) and 71 µM (active) | 35.8 µM (active) and inactive | inactive | inactive | 31.9 µM (active) and inactive
OC1CCCCC1 | inactive | inactive | inactive | inactive | inactive
O=C(NCC1CCCCN1)c1cc(OCC(F)(F)F)ccc1OCC(F)(F)F (configuration not stated) | inactive | inactive | inactive | 15.2 µM (active) and 9.52 µM (active) | –
COC(=O)CCCCC(=O)OC | inactive | inactive | inactive | inactive | inactive
COc1ccc([C@@H]2CC(=O)c3c(O)cc(O[C@@H]4O[C@H](CO[C@@H]5O[C@@H](C)[C@H](O)[C@@H](O)[C@H]5O)[C@@H](O)[C@H](O)[C@H]4O)cc3O2)cc1OC | inactive | – | inactive | inactive | inactive and 21.7 µM (active)
CCCCCCCCCCCCCC(=O)O | inactive | inactive | inactive and 71 µM (active) | inactive | inactive
CCCCC(CC)COC(=O)c1ccc(C(=O)OCC(CC)CCCC)cc1 (configuration not stated) | inactive | inactive | – | inactive | inactive
CCCOC(=O)NCCCN(C)C | 35.6 µM (active) and inactive | – | inactive | inactive | inactive
COc1cc(NC(=O)CC(C)=O)c(OC)cc1Cl | 40.1 µM (active) and 39.9 µM (active) | – | 3.57 µM (active) and 5.64 µM (active) | inactive | 14.2 µM (active) and 15.9 µM (active)
OB(O)O | inactive | – | inactive | inactive | inactive
NC(=O)c1ncn([C@@H]2O[C@H](CO)[C@@H](O)[C@H]2O)n1 | inactive | – | inactive | inactive | inactive
Cc1nnc(NS(=O)(=O)c2ccc(N)cc2)s1 | 39.8 µM (active) | 35.5 µM (active) | inactive | inactive | inactive
CCCCCCCC(=O)O | 38.5 µM (active) and inactive | – | inactive | inactive | inactive
N#CCC(=O)O | inactive | – | inactive | inactive | inactive
CCCOCC(C)O (configuration not stated) | inactive | – | inactive | inactive | inactive
Cc1ccccc1Cl | inactive | – | inactive | inactive | inactive

Structure (SMILES) | Potency [1] | Potency [2] | Potency [3] | Potency [4] | Potency [5]
CN1CCCC1=O | inactive | – | inactive | inactive | inactive
OCC(O)CS (configuration not stated) | inactive | – | inactive | inactive | inactive
Nc1cccc(N)n1 | 39.9 µM (active) | – | inactive | inactive | inactive
CCCN(CCC)C(=O)SCC | inactive | – | inactive | inactive | inactive
O=C1O[C@H]([C@H](O)CO)C(O)=C1O | inactive | inactive | inactive | inactive | inactive
Nc1nc(N)c2nc(-c3ccccc3)c(N)nc2n1 | inactive | – | 36 µM (active) and 31.7 µM (active) and 24.5 µM (active) | inactive | –
CC(=O)OCc1ccc2c(c1)OCO2 | 35.7 µM (active) and 31.7 µM (active) | 25.2 µM (active) and 35.6 µM (active) | 2.01 µM (active) and 2.52 µM (active) | inactive | 20.1 µM (active) and 39.9 µM (active)
O=C(c1ccccc1)c1ccc(O)c(O)c1O | 80.4 µM (active) and 63.3 µM (active) | 40.3 µM (active) and 63.3 µM (active) | – | inactive | inactive
CCCCCC(C)=O | 81.3 µM (active) and inactive | – | inactive | inactive | inactive
Cc1cc(C)cc(O)c1 | 40 µM (active) and 73.1 µM (active) | – | 35.7 µM (active) and 41.1 µM (active) | inactive | inactive
CC1(C)C(=O)N(Cl)C(=O)N1Cl | 71.1 µM (active) | – | inactive | inactive | inactive
OCC(CO)(CO)CO | inactive | inactive | inactive | inactive | inactive
CC/C=C(\C(=O)N[C@@H]1C(=O)N2C(C(=O)OCOC(=O)C(C)(C)C)=C(COC(N)=O)CS[C@H]12)c1csc(N)n1 | 19.5 µM (active) | – | 27.5 µM (active) and inactive | inactive | –
COc1ccccc1[N+](=O)[O-] | inactive and 35.6 µM (active) | inactive | – | inactive | inactive
Cc1ccc(C)c(S(=O)(=O)O)c1 | inactive | inactive | inactive | inactive | inactive
Oc1ccc(Cc2ccccc2O)cc1 | 36 µM (active) and 39.9 µM (active) | – | inactive | inactive | inactive
CN=C(NC#N)NCCSCc1nc[nH]c1C | 22.2 µM (active) and 34.7 µM (active) | – | inactive | inactive | –
CC1(C)[C@@H](O[C@H]2O[C@H](C(=O)O)[C@@H](O)[C@H](O)[C@H]2O[C@@H]2O[C@H](C(=O)O)[C@@H](O)[C@H](O)[C@H]2O)CC[C@]2(C)[C@H]3C(=O)C=C4[C@@H]5C[C@@](C)(C(=O)O)CC[C@]5(C)CC[C@@]4(C)[C@]3(C)CC[C@@H]12 | inactive | – | inactive | inactive | inactive
